Laboratory results: PubChem BioAssay (Tox21)
Unmarked numbers belong to inactive results. Activity calls are given as the source filed them. Calls come from the whole dose curve; as a rule, active = well fitted curve in the direction sought with a large enough effect in the repeat runs; inconclusive = weak or mixed curves; inactive = flat fitted curve, though single readings scatter.

Assay: qHTS assay to test for compound auto fluorescence at 460 nm (blue) in HepG2 cells (AID 720687)
Conditions: autofluorescence 405/460 nm, 1 h; series mostly up to 91.3 µM; fluorescence, % of fluorescent control: at the top concentration
Excerpt: U.S. Tox21 Program National Center for Advancing Translational Sciences [NCATS] NIH Chemical Genomics Center [NCGC] U.S. Environmental Protection Agency [EPA] National Institutes of Environmental Health Sciences [NIEHS] National Toxicology Program [NTP] U.S. Food and Drug Administration [FDA] Tox21 Assay Overview: Compound auto fluorescence often interferes with screening of the compound library against various biological targets and signaling pathways. Some of these compounds may have fluorophoric properties. Such properties may interfere with the assay outputs resulting in false positives and/or negatives. To decrease such complications and ensure the compound activities are relevant in terms of biological response, the Tox21 10K compound library was screened for auto fluorescence. From the fluorophores used as reporter signals in our screening assays, the auto fluorescence equivalencies of compounds against three fluorophores have been evaluated: Triamterene, Fluorescein and Rose Bengal sodium for blue, green and red fluorescence, respectively. The fluorescence intensities were measured using Excitation/Emission wavelengths at 405/460nm, 485/535nm and 540/590nm for blue, green and red labels, respectively. This assay includes the blue fluorescence data.
Tox21 Assay Protocol Summary: 2,000 HepG2 cells in 5 uL of culture medium (MEM containing 10% FBS) per well were dispensed into black wall/clear bottom 1536-well plates using a Multidrop Combi Dispenser (ThermoFisher Scientific, Waltham, MA). The assay plates were incubated overnight at 37 C to allow cell attachment to the well bottom, followed by the transfer of 23 nL compound or DMSO vehicle by a pintool work station (Kalypsys , San Diego, CA). After the assay plates were incubated for 1 hr at 37 C and 5% CO2, fluorescence intensities in the assay plates were measured by an Envision (PerkinElmer, Shelton, CT) plate reader using three labels for measuring blue, green and red fluorescence at […] 460, 535 and 590 nm respectively.
% is set by controls: 0 for no effect and ±100 for the full control effect.

Structure (SMILES)	fluorescence, % of fluorescent control	outcome
CCCNC(C)(C)COC(=O)c1ccccc1	-0.0207% [at 46 µM]	
C1CSCCS1	-0.115%	
CCOc1ccc(NS(=O)(=O)c2ccc(N)cc2)nn1	-0.0341% [at 46 µM]	
CCCCOc1cc(C(=O)NCCN(CC)CC)c2ccccc2n1	-0.0681% [at 18.6 µM]	
N#Cc1ccc(C(c2ccc(C#N)cc2)n2cncn2)cc1		inactive
c1ccc(CN(CC2=NCCN2)c2ccccc2)cc1	0.011% [at 46 µM]	
CCN(CCCc1ccccc1)CCCc1ccccc1	-0.0033% [at 18.6 µM]	
O=C(O[C@@H](C(=O)O)[C@@H](OC(=O)c1ccccc1)C(=O)O)c1ccccc1	-0.0153% [at 95.7 µM]	
C=CC1CO1 (stereo not given)	0.0314% [at 95.7 µM]	
O=C(O)C(=O)Cc1c[nH]c2ccccc12	0.0775%	
NC(=O)Cc1cccc(C(=O)c2ccccc2)c1N	-0.106% [at 46 µM]	
C=CC(C)(O)CC/C=C(\C)CCC=C(C)C (stereo not given)		inactive
CC(C)c1ccccc1	0.0084% [at 95.7 µM]	
CC/C=C\CCOC(=O)CCCCC	0.0854%	
O=C(CC(=O)C(F)(F)F)c1ccccc1	-0.0057% [at 95.7 µM]	
C=C(C)C(=O)OCCOP(=O)(O)O	0.0783% [at 95.7 µM]	
C[C@@H]1CN(c2c(F)c(N)c3c(=O)c(C(=O)O)cn(C4CC4)c3c2F)C[C@H](C)N1	0.0628% [at 46 µM]	
CCCCCCCCOC(=O)CCCCCCCCC(=O)OCCCCCCCC	0.0095%	
Cc1cc2nc(N)sc2cc1C	-0.143%	
C=Cc1ccccc1		inactive

Structure (SMILES)	fluorescence, % of fluorescent control	outcome
NS(=O)(=O)c1cc(-c2nn[nH]n2)c(NCc2cccs2)cc1Cl	0.0078% [at 46 µM]	
CC(=O)OC(C)OC(C)=O	0.136% [at 95.7 µM]	
C[C@]12CCC(=O)C=C1CC[C@@H]1[C@@H]2CC[C@@]2(C)[C@H]1CC[C@]2(O)C(=O)CO	0.0365% [at 46 µM]	
OCCN(CCO)c1ccccc1	0.256%	
O=C1CCCc2ccccc21	-0.0829%	
CN1[C@@H]2CC[C@H]1CC(OC(=O)c1c[nH]c3ccccc13)C2 (stereo not given in full)	0.916% [at 46 µM]	
CC(C)(C)c1ccc(OC(=O)c2ccccc2O)cc1	-0.0978%	
CC(C)=CCCC(C)CCOC=O (stereo not given)	-0.124%	
CCC/C=C/CO	0.0306%	
O=Cc1ccc(F)c(Br)c1	0.0129%	
CCCCNc1cc(C(=O)O)cc(S(N)(=O)=O)c1Oc1ccccc1	-0.0058% [at 18.6 µM]	
CCCCCCOc1ccc(N)cc1	0.148%	
CCN[C@H]1CN(CCCOC)S(=O)(=O)c2sc(S(N)(=O)=O)cc21	-0.117% [at 18.6 µM]	
Nc1cccc(S(=O)(=O)O)c1	0.706%	
O=C1CCN(c2ccccc2)N1	-0.0891%	
CC1=C(CC(=O)O)c2cc(F)ccc2/C1=C\c1ccc(S(C)(=O)=O)cc1	-0.218% [at 46 µM]	
Cc1cc(NS(=O)(=O)c2ccc(N)cc2)nc(C)n1	-0.0424% [at 46 µM]	
CC(C)=CCC[C@](C)(O)[C@@H]1CC=C(C)CC1	0.0466%	
CCCCC(CC)COC(=O)COc1cc(Cl)c(Cl)cc1Cl (stereo not given)	0.131%	
O=C(Cl)c1cccc([N+](=O)[O-])c1	0.0051%	
